Results filed as inconclusive are left out. Entries that show only a call come without a potency. Values without a mark were called inactive. Calls of active or inactive are those of the source. Calls come from the whole dose curve.
Assay: qHTS assay to identify small molecule antagonists of the sonic hedgehog signaling (Shh) pathway (AID 1259369); note: nearly all actives have a fitted effect of over 45% in size
Conditions: NIH/3T3 Gli1-Luc reporter, Shh antagonist, luminescence 24 h; series mostly up to 92.4 µM
How it was run: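 Screening used 3T3Gli1-Luc cells at 2,000 per well, compounds delivered in DMSO, and conditioned medium as agonist stimulus; plates incubated 24hr at 37 C and 5% CO2 before a 30min luciferase step.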
CCCCN1C=CN(C)C1 gave an activity change, negative = inhibition of 0.745% [at 19 µM]. With CCCC(C)C(=O)OCC (stereo not drawn) the Potency was “inactive”. With C[C@H]1C[C@H]2[C@@H]3CCC4=CC(=O)C=C[C@]4(C)[C@H]3C(=O)C[C@]2(C)[C@@]1(O)C(=O)CO the Potency was “inactive”. For CC[N+](C)(CC)CCOC(=O)C1c2ccccc2Oc2ccccc21, the Potency was “inactive”. With CO/N=C(\C(=O)N[C@@H]1C(=O)N2C(C(=O)O)=C(CSc3nc(=O)c(O)nn3C)CS[C@H]12)c1csc(N)n1 the Potency was “inactive”. For CC(=O)N[C@H]1[C@H]([C@H](O)[C@H](O)CO)OC(C(=O)O)=C[C@@H]1N=C(N)N, the Potency was “inactive”. For CCOc1ccc2nc(S(N)(=O)=O)sc2c1, the Potency was “inactive”. With O=S(=O)(O)c1cccc2c(S(=O)(=O)O)cccc12 the Potency was “inactive”. In the case of NC(=O)N[C@@H](CCC(=O)O)C(=O)O, the Potency is reported as “inactive”. For CNCC(O)c1ccc(O)c(O)c1 (stereo not drawn), the Potency was “inactive”. In the case of [Ca+2], the Potency is reported as “inactive”. For Nc1ccccn1, the Potency was “inactive”. In the case of O=C(O)CC(C(=O)O)S(=O)(=O)O (stereo not drawn), the Potency is reported as 30.6 µM (active). In the case of CC(=O)C1CCCCC1=O (stereo not drawn), the Potency is reported as “inactive”. For CO[C@@]1(NC(=O)C(C(=O)O)c2ccc(O)cc2)C(=O)N2C(C(=O)O)=C(CSc3nnnn3C)CO[C@@H]21 (stereo partly drawn), the Potency was “inactive”. For O=S(=O)(O)c1cccc2ccccc12, the Potency was “inactive”. With CC[N+](CC)(CC(=O)Nc1c(C)cccc1C)Cc1ccccc1 (tested in a mixture with another compound) the Potency was “inactive”. For CN(C)C(=O)Oc1cccc([N+](C)(C)C)c1, the Potency was “inactive”. Work on CCN[C@@H]1C[C@H](N)[C@@H](OC2OC(CN)=CCC2N)[C@H](O)[C@H]1O[C@H]1OC[C@](C)(O)[C@H](NC)[C@H]1O (stereo partly drawn) yielded an activity change, negative = inhibition of 2.07% [at 0.349 µM]. In the case of O=C(O)CNC(=O)c1ccc(CO)o1, the Potency is reported as “inactive”. In the case of CC(C)(C)C(=O)Oc1ccc(S(=O)(=O)Nc2ccccc2C(=O)NCC(=O)O)cc1, the Potency is reported as “inactive”. For CN(C)CCN(C)CCN(C)C, the Potency was “inactive”. With Cc1c(N)c(=O)n(-c2ccccc2)n1C the Potency was “inactive”. With NCCCC[C@H](N[C@@H](CCc1ccccc1)C(=O)O)C(=O)N1CCC[C@H]1C(=O)O the Potency was “inactive”. With Nc1ccn([C@@H]2O[C@H](CO)[C@@H](O)C2O)c(=O)n1 (stereo partly drawn) the Potency was “inactive”. For CC(C(=O)O)c1cccc(Oc2ccccc2)c1 (stereo not drawn), the Potency was “inactive”. With O=C(O)CCCC[P+](c1ccccc1)(c1ccccc1)c1ccccc1 the Potency was “inactive”. For COc1cc(C)nc(-n2nc(C)cc2OC)n1, the Potency was “inactive”. For CCCCCCCCCCCCCCCCCCO, the Potency was “inactive”. With CC12CCC(C(=O)C1=O)C2(C)C (stereo not drawn) the Potency was “inactive”. In the case of Cc1ccc(C(=O)c2ccc(CC(=O)O)n2C)cc1, the Potency is reported as “inactive”. With C[N+]1(C)CCCC(OC(=O)C(O)(c2ccccc2)c2ccccc2)C1 (stereo not drawn) the Potency was “inactive”. With CCCCCCCCCCCCCCC(=O)O the Potency was “inactive”. In the case of NCCCC(N)(C(=O)O)C(F)F (stereo not drawn), the Potency is reported as “inactive”. With Cc1coc2ccccc2c1=O the Potency was “inactive”. For CC(C)COC(=O)c1ccc(N)cc1, the Potency was “inactive”. For CN1[C@@H]2CC[C@H]1CC(OC(=O)C(O)c1ccccc1)C2 (stereo partly drawn), the Potency was “inactive”. In the case of COc1cccc(OC)c1C(=O)N[C@@H]1C(=O)N2[C@@H]1SC(C)(C)[C@@H]2C(=O)O, the Potency is reported as “inactive”.
Potency is the fitted concentration of half-maximal effect.
